Compounds with a hit are over-represented: about 2% of the library has one in this group of screens.
sPLA2-III inh: Inhibits HGIII-sPLA2 liposome hydrolysis, primary screen; inhibition, % at 12.2 µM; hit rate 0.56% among 370,000; Q9NZ20; AID 743126; QFRET BODIPY PC-A2 liposome hydrolysis, fluorescence;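 active = inhibition above mean plus 3 SD of compounds lying within the high and low control bounds, cut at about 19% in these data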;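 note: 0% = median of test compound wells and 100% = no enzyme DMSO wells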
ARNT-TACC3 inh: disruptors of human ARNT/TACC3 interaction. AlphaScreen His-ARNT PAS-B/GST-TACC3 binding, luminescence; TACC3 fragment carries E629A point mutation. hit rate 0.66% among 390,000. Q9Y6A5. AID 623870. inhibition, % at 9.99 µM;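 active = mean inhibition of replicates at least 50% and at least half of replicates each reaching 50%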;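 note: 0% = complete ARNT plus TACC3 wells and 100% = ARNT alone without TACC3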
DAGLB inhibitor: blocks human DAGLB lipase activity. Q8NCG7. hit rate 0.059% among 340,000. HEK293T DAGLB membrane lysate, EnzChek fluorogenic substrate. inhibition, % at 5.17 µM. AID 504411; in the data active = inhibition above about 34%;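 note: 0% = enzyme with vehicle and 100% = wells lacking enzyme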
Target sequence (Q8NCG7 whole entry, looked up): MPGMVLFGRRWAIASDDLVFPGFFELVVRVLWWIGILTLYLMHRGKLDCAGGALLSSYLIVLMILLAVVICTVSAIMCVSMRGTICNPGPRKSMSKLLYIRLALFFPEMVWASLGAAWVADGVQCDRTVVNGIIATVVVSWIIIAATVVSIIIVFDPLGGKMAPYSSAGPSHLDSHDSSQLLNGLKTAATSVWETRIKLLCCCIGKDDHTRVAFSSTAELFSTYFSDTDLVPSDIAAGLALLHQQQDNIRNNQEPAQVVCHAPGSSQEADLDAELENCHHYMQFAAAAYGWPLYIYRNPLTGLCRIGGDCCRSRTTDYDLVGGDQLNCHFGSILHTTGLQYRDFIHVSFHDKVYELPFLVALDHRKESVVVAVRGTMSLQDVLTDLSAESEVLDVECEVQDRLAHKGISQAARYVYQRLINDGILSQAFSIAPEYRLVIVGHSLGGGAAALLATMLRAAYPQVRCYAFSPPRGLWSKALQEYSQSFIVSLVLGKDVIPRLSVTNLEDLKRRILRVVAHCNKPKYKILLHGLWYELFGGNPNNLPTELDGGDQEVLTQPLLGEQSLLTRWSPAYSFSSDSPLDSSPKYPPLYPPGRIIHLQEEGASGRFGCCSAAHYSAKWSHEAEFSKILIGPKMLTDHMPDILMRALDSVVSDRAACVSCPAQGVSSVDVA
NadD block: inhibitors of Staphylococcus aureus NadD; purified NadD enzyme, colorimetric absorbance read-out; inhibition, % at 20 µM; hit rate 0.78% among 360,000; in the data active = inhibition above about 26%
Neddyl block: inhibitors of human cullin neddylation. TR-FRET cullin neddylation, biochemical. inhibition, % at 25 µM. P61081+Q13564. hit rate 0.58% among 360,000; in the data active = inhibition above about 36%
ARNT Alpha ctr: AlphaScreen artifact in ARNT/TACC3 counter-screen; AC50, µM (doses to about 68 µM), without a hit: at the top dose activity change, negative = signal decrease; shares compounds with ARNT-TACC3 inh; His-ARNT PASB-GST AlphaScreen artifact counter-screen, luminescence; hit rate 50% among 1,200;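 active = every separate test run was called active for a drop in luminescence, with AC50 within twice the top valid dose, actives reach about 71 µM in these data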
Active calls of the source: *; nt = no result shown; + = active, no number; [ ] = another dose, or the depositor's remark.

SMILES	sPLA2-III inh	ARNT-TACC3 inh	DAGLB inhibitor	NadD block	Neddyl block	ARNT Alpha ctr
Cn1c(-c2ccccc2)cnc1Nc1nc(-c2ccccn2)nnc1-c1ccccc1	nt	nt	nt	nt	nt	2.6µM*
O=C1CCN(Cc2ccccc2)C=C1c1ccc(C(F)(F)F)cc1	-3	+	-2	4	-10	-18%
Cc1[nH][nH]c(=O)c1C(c1ccc(-c2ccc(F)cc2)o1)c1c(C)[nH][nH]c1=O	-19	48*	4	5	-10	-19%
CC(C)c1cn(CC[C@@H]2CC[C@@H](NC(=O)c3cccc(F)c3)[C@@H](CO)O2)nn1	nt	1	nt	nt	nt	nt
CC(C)NC(=O)Nc1ccc2c(c1)C(=O)N([C@@H](C)CO)C[C@H](C)[C@@H](CN(C)C)OCCCC[C@H](C)O2	nt	109*	nt	nt	nt	-1%[42 µM]
CCN(CC)CCOC(=O)c1ccccc1Br	0	9	0	-2	-13	nt
O=C(Nc1nc(-c2ccccn2)cs1)c1cc(S(=O)(=O)N2CCOCC2)ccc1F	-5	74*	-2	8	-25	23µM*
C[C@@H]1CN([C@@H](C)CO)C(=O)c2cc(C#C[C@@H](C)O)cnc2O[C@H]1CN(C)C(=O)CN1CCOCC1	nt	1	nt	nt	nt	nt
C[C@H]1CN([C@@H](C)CO)C(=O)c2cccc(NS(C)(=O)=O)c2O[C@H]1CN(C)C(=O)Nc1ccc(F)cc1	nt	-5	nt	nt	nt	nt
COc1ccc2c(ccc[n+]2[O-])c1	3	-2	0	0	-16	nt
COc1ccc2c(c1)-c1c(sn(-c3ccccc3)c1=S)C(C)(C)N2	18	7	2	0	-21	nt
Cc1nn(C)cc1C(C)NC(=O)c1cc(COc2c(F)cccc2F)on1 (configuration not stated)	0	nt	1	0	3	nt
CN(CC(=O)O)Cc1nc2ccccc2[nH]1	0	88*	-4	1	1	51µM*
O=C(NC[C@H]1CCCO1)c1cccc2c1C(=O)c1ccc(-c3ccc(F)cc3OCc3ccccc3)cc1S2(=O)=O	-14	3	2	17	-74	nt
CC(Nc1nc(-c2ccccn2)nnc1-c1ccccc1)c1ccccc1 (configuration not stated)	nt	nt	nt	nt	nt	2.3µM*
COC(=O)c1sc(N)c(C(=O)OC)c1Cn1ncc(Cl)c(Cl)c1=O	-3	52*	-1	0	-23	-10%
COCC(=O)Nc1ccc2c(c1)OC[C@H](C)N(CCC(F)(F)F)C[C@H](C)[C@@H](OC)CN(C)C2=O	nt	2	nt	nt	nt	nt
CCN(CC)c1ccc(/C=N/NC(=O)c2ccc3nc[nH]c3c2)c(O)c1	nt	55*	7	16	38*	41µM*
O=C(C[C@H]1C=C[C@H](NC(=O)Nc2ccc(F)cc2)[C@H](CO)O1)NCc1cccc(F)c1	nt	-3	nt	nt	nt	nt
COc1ccc(C2CC(c3ccccc3)=NN2c2ccc(/C=N/NC(=O)c3ccncc3)cc2)cc1 (configuration not stated)	6	2	-2	-6	12	nt
Cc1[nH]n(-c2ccccc2)c(=O)c1/C=N/NC(=O)COc1ccccc1[N+](=O)[O-]	-6	59*	4	11	-12	-26%
C[C@@H]1CN([C@@H](C)CO)C(=O)c2cc(/C=C/c3ccccc3)cnc2O[C@@H]1CN(C)Cc1ccc2c(c1)OCO2	nt	-7	nt	nt	nt	nt
COc1ccc(OC)c(-n2nnnc2SCC(=O)Nc2ccccc2OC)c1	-12	+	-2	-2	2	-15%
CO[C@@H]1CN(C)C(=O)c2cc(NC(=O)C3CC3)ccc2OC[C@H](C)N(C(=O)c2ccccc2F)C[C@@H]1C	nt	-2	nt	nt	nt	nt
Cc1cccc(NS(=O)(=O)c2ccc(C(C)(C)C)cc2)n1	-11	-6	1	1	35	nt
Cc1ccccc1CS(=O)(=O)Cc1ccc(C(=O)NCc2ccccn2)o1	-3	53*	3	1	3	-13%
Cc1ccccc1OCc1nnc(SCC(=O)Nc2ccc3c(c2)OCO3)n1C	-3	-4	3	6	-13	nt
CC(C)NC(=O)N1[C@H](CO)[C@@H]2c3ccccc3NC[C@@H]21	nt	+	nt	nt	nt	-6%[42 µM]
CCCCNC(=O)c1cc(-c2ccccc2)on1	nt	nt	nt	nt	nt	5%[38 µM]
Cc1ccc(NC2=C/C(=N/S(=O)(=O)c3cccs3)c3ccccc3C2=O)cc1	-4	9	11	4	-16	nt

Screens from PubChem.
